Source: PubChem BioAssay AID651658 (Broad Institute, 2012)
In all, about 340,000 compounds went through this assay and about 5,100 (1.5%) were called active. The full list was thinned out, with actives kept by preference. Unmarked numbers belong to inactive results.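 The calls were made as follows: active = mean Tm shift, scaled 0 neutral to 100 positive control, at about 1.3% or above, every replicate too (limit read from the data); inconclusive = no clear call, values can overlap the other calls; inactive = the rest.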

Molecular target: Fibroblast growth factor 22 (Homo sapiens) (UniProt Q9HCT0)
Sequence (Q9HCT0 whole entry, looked up): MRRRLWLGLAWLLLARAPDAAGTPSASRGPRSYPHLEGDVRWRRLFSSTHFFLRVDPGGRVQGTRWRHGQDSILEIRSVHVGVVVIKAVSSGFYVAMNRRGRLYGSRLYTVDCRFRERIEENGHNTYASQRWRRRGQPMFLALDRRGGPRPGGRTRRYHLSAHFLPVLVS
Assay: binders of human FGF22 protein, primary screen, FGF22 synaptogenesis inhibitor project, biophysical, thermal shift, single point (AID 651658)
Conditions: recombinant FGF22 thermal shift, SYPRO orange fluorescence; at 9.99 µM; stronger effect = higher value; percent of sucrose octasulfate shift, DMSO zero

SMILES	activity (Tm shift, normalised)
N#CCC(=O)NC1CCC(CC2CCC(NC(=O)CC#N)CC2)CC1 (stereo unspecified)	-0.185%
COc1ccccc1-n1c(SCC(=O)Nc2ccc(Cl)cc2)nc(O)c(Cc2ccccc2)c1=O	43.9% (active)
NS(=O)(=O)c1ccccc1NC(=O)c1c(O)c2ccccc2[nH]c1=O	0.089%
CCCC(=O)Nc1ccc2c(c1)OC[C@H](C)N(CCC)C[C@@H](C)[C@@H](OC)CN(C)C2=O	0.113%
COCc1cn(CC[C@H]2CC[C@H](NC(=O)Nc3ccc4c(c3)OCO4)[C@@H](CO)O2)nn1	-0.239%
OC(COc1ccccc1)CN1CCN(c2cccc(Cl)c2)CC1 (stereo unspecified)	0.055%
Cc1ccc(S(=O)(=O)Oc2ccc(/C=N/NC(=O)c3ccncc3)cc2)cc1	0.38%
C[C@H](CO)N1C[C@H](C)[C@H](CN(C)C(=O)NC2CCCCC2)Oc2c(NC(=O)C3CC3)cccc2C1=O	-0.273%
COc1ccc(C(=O)CCc2ccccc2O)c(OC)c1	-0.131%
CC(=O)c1c(C)[nH]c(C(=O)Nc2cc(S(=O)(=O)N(C)C)ccc2C)c1C	43.3% (active)
COc1ccc(S(=O)(=O)Nc2ccc3c(c2)C(=O)N([C@@H](C)CO)C[C@H](C)[C@H](CN(C)Cc2ccc(C(=O)O)cc2)OCCCC[C@@H](C)O3)cc1	2.26% (active)
COc1ccc2c3c([nH]c2c1)[C@@H](CO)N(C(=O)Nc1cccc(F)c1)CC31CCN(S(=O)(=O)c2ccccc2)CC1	-0.126%
Cc1cccc(CN2CCN(C3CN(Cc4ccccc4)S(=O)(=O)C3)CC2)c1 (stereo unspecified)	-0.158%
Cc1ccc(NC(=O)CSc2nnc(CNC(=O)c3ccccc3F)o2)cc1Cl	0.074%
COc1ccc(-c2ccccc2[C@H]2[C@@H](CO)N(C(=O)C3CCC3)[C@H]2C#N)cc1	-0.131%
S=C(c1ccc(-c2ccccc2)o1)N1CCCCC1	43.4% (active)
COc1cccc(NCCC(=O)c2cccc([N+](=O)[O-])c2)c1	43.4% (active)
Cc1ccc(C(=O)N/C(=C/c2cccs2)C(=O)N2CCCCC2)cc1	0.095%
CC(C)NC(=O)N1C[C@@H]2[C@H](c3ccccc31)[C@H](CO)N2C(=O)c1ccccn1	16.8% (active)
COc1ccc(C(=O)COC(=O)c2c(C)noc2C)cc1Cl	44% (active)
O=C(N[C@H]1CC[C@H](CCNS(=O)(=O)c2ccc(F)cc2)O[C@H]1CO)c1cccc(F)c1	-0.051%
C[C@@H]1CN([C@H](C)CO)C(=O)Cc2cc(NC(=O)Cn3cnnn3)ccc2O[C@H]1CN(C)Cc1ccc(C(F)(F)F)cc1	1.38% (active)
CC1CCN(S(=O)(=O)c2ccc3[nH]c(=O)ccc3c2)CC1	43.3% (active)
O=C(CSc1ccccc1)Nc1ccc(C(=O)Nc2cccc(O)c2)cc1	42.3%

SMILES	activity (Tm shift, normalised)
COc1cccc(CNC(=O)C[C@@H]2CC[C@H]3[C@@H](COc4ccc(NC(=O)c5cccs5)cc4C(=O)N3C)O2)c1	0.125%
O=c1c2c3c(sc2n(CCN2CCCC2)c(=O)n1Cc1ccccc1)CCCCC3	-0.07%
COc1ccccc1C(=O)NNC(=O)c1ccc(NC(=O)c2ccccc2)cc1	1.4% (active)
COc1cc(C=NNC(=O)c2cccnc2)ccc1OC(=O)c1ccccc1F	-0.02%
CO[C@H]1CC[C@H]2CCN(C)C(=O)C[C@@H](c3ccccc3)CN(C)C(=O)c3cccc(C#N)c3OC[C@@H]1O2	0.156%
O=C(C[C@H]1C[C@H]2c3cc(NC(=O)CC4CC4)ccc3O[C@H]2[C@H](CO)O1)NCc1ccccc1	0.206%
CC(CNC(=O)Cn1cnc2c(OCc3ccccc3)ncnc21)c1ccccc1 (stereo unspecified)	-0.208%
COc1ccc(C2c3c(C)nn(-c4ccccc4)c3NC(=O)N2c2ccccc2)cc1 (stereo unspecified)	42.9% (active)
CCC1C(=O)NCCN1C(=O)c1ccc2nc(Cc3ccc(OC)cc3)oc2c1 (stereo unspecified)	0.064%
CC(=O)c1ccccc1OCc1ccc(C(=O)c2ccccc2)cc1	-0.1%
Cc1ccc(OCC(=O)NC(C)c2ccccc2)c([N+](=O)[O-])n1 (stereo unspecified)	43.5% (active)
C[C@@H]1CN([C@H](C)CO)C(=O)c2cc(NC(=O)C3CCCCC3)ccc2O[C@H]1CN(C)C(=O)Nc1ccccc1	-0.036%
CS(=O)(=O)N1[C@H](C#N)[C@H](c2ccccc2-c2ccc(F)cc2)[C@@H]1CO	0.124%
Cc1nc2ccc(NC(=O)c3cccc(S(=O)(=O)N4CCOCC4)c3)cc2s1	1.04%
O=C(CSc1nnc(-c2ccncc2)o1)NCc1ccc(Cl)cc1	43.9% (active)
CC=Cc1ccc2n(c1=O)C[C@@H]1[C@@H](CO)[C@H](C(=O)N[C@@H](C)c3ccccc3)[C@H]2N1Cc1ccncc1 (mixture of isomers)	-0.334%
COc1cccc(-c2ccc([C@@H]3[C@@H](C#N)N(C(=O)c4ccccn4)[C@H]3CO)cc2)c1	-0.024%
O=C(NCC1CC1)[C@@H]1[C@@H](CO)[C@@H]2Cn3c(ccc(-c4ccccc4)c3=O)[C@H]1N2C(=O)C1CC1	0.292%
Cc1ccc(S(=O)(=O)N(C)C[C@@H]2Oc3c(NC(=O)NC(C)C)cccc3C(=O)N([C@H](C)CO)C[C@H]2C)cc1	0.01%
Cc1cc(NS(=O)(=O)c2ccc(NC(=O)c3cccc(OC(F)F)c3)cc2)nc(C)n1	0.163%
COc1ccc(NC(=O)Nc2ccc3c(c2)[C@H]2C[C@H](CC(=O)NC4CCCCC4)O[C@H](CO)[C@H]2O3)cc1	0.101%
Cc1cc(C)n(-c2ccc(C(=O)O)cc2[N+](=O)[O-])n1	43.1% (active)
O=C(Cn1cnc2ccccc21)Nc1ccccc1-c1ccccc1	0.098%
CN1C(=O)c2cc(NC(=O)c3cnccn3)ccc2OC[C@H]2O[C@@H](CC(=O)NCC3CCCCC3)CC[C@@H]21	-0.186%

SMILES	activity (Tm shift, normalised)
O=C(COC(=O)c1ncc(Cl)c(Cl)c1Cl)NC1CCS(=O)(=O)C1 (stereo unspecified)	0.023%
Cc1noc(C)c1NC(=O)N[C@H]1C=C[C@@H](CC(=O)Nc2ccccc2)O[C@H]1CO	-0.156%
COc1cccc(-c2ccc3c(c2)O[C@H](CN(C)Cc2ccncc2)[C@H](C)CN([C@H](C)CO)S3(=O)=O)c1	-0.104%
Cn1c(CCN2CCN(c3ccccn3)CC2)nc2cc(NS(=O)(=O)c3ccc(F)cc3)ccc21	-0.195%
COc1ccccc1-c1ccc2c(c1)O[C@H](CN(C)C(=O)c1cccnc1)[C@H](C)CN([C@@H](C)CO)S2(=O)=O	-0.096%
CC(=O)OC(COc1ccc(F)cc1)Cn1cnc2ccccc21 (stereo unspecified)	43% (active)
COc1cc(C=O)c(Br)cc1OCC(=O)NCc1ccccc1	-0.006%
CCC(=O)N1C[C@@H](C)[C@H](OC)CN(C)C(=O)c2ccc(NC(=O)c3ccc(F)cc3)cc2OC[C@@H]1C	-0.101%
O=C(Nc1ccccc1F)N1C[C@@H]2[C@H](c3ccccc31)[C@@H](CO)N2C(=O)Nc1ccccc1	-0.294%
CC(C)c1cc(C(=O)NC2CCCCCC2)c2ccccc2n1	-0.159%
O=C(CSc1ccccc1F)NC1CCS(=O)(=O)C1 (stereo unspecified)	43% (active)
CCOC(=O)C1(C)NC(c2ccco2)C2C(=O)N(c3ccccc3)C(=O)C21 (stereo unspecified)	0.052%
Cc1ccnc(NC(=O)CCNS(=O)(=O)c2ccc(C)c(C)c2)c1	-0.078%
Cc1cccc(C)c1NC(=O)CNC(=O)C1CCCC1	-0.023%
C[C@@H]1CN([C@@H](C)CO)C(=O)Cc2cc(NC(=O)Nc3cccc4ccccc34)ccc2O[C@H]1CN(C)CC1CCCCC1	0.094%
CO[C@@H]1CN(C)C(=O)c2cc(NS(=O)(=O)c3cccc(F)c3)ccc2OC[C@@H](C)NC[C@@H]1C	-0.14%
O=C(C[C@@H]1C[C@H]2c3cc(NC(=O)NC4CCCC4)ccc3O[C@H]2[C@@H](CO)O1)NC1CCCCC1	-0.272%
COc1cccc(-c2ccc3c(c2)[C@H]2[C@H](CCN2C(=O)c2ccc(F)cc2)[C@@H](CO)N3)c1	-0.166%
COC(=O)N/N=C/c1ccc(-c2ccc(Cl)c(Cl)c2)o1	-0.262%
C[C@@H](NC(=O)C[C@H]1C=C[C@H](NC(=O)C2CCOCC2)[C@H](CO)O1)c1ccccc1	-0.059%
CCOc1ccc2sc(NS(=O)(=O)c3ccc(N)cc3)nc2c1	0.571%
O=C(Nc1ccc(F)cc1)N1C[C@@H]2[C@H](c3ccccc31)[C@H](CO)N2Cc1ccccc1	-0.206%
O=C(Nc1ccccc1)c1ccccc1Br	-0.119%
